“And” between values parts separate entries of the source, which are not always exact repeats. Identical values can stand only once. Compounds without any hit were thinned out: in the full panel of roughly 83,000, 20% have a hit.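 Step 1: grow cells in 96-well plates. Step 2: add test compound at a single concentration. Step 3: incubate 48 h. Step 4: record percent growth.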 The source made the active and inactive calls. Rule for the calls: active = growth percent below 10; inactive = the rest.
System: HL-60(TB) leukemia
Assay: NCI-60 one-dose screen, 48 h (100 = growth as untreated, 0 = no growth, -100 = all killed)
Conditions: 10 µM unless noted

SMILES | growth
CN(Cc1cc(Cl)cc(Cl)c1O)Cc1cc(Cl)cc(Cl)c1O | 53.1% (inactive)
CN1C(=O)/C(=C/c2ccc(C(=O)Nc3ncc(Cc4ccc(Cl)cc4)s3)cc2)SC1=S | 57.6% (inactive)
CC(C)(C)CC1(C)NC(=O)NC1=O (centres undefined) | 114% (inactive)
CCN1CCC2(CC1)OC(c1ccccc1)C(c1ccccc1)O2 (centres undefined) | 103% (inactive)
COc1ccc(-c2cc(NC(=O)Nc3ccc(O)cc3)no2)cc1 | 26.4% (inactive)
CCN(CC)CC(O)CNc1c2ccc([N+](=O)[O-])cc2nc2cc(OC)c(OC)cc12 (centres undefined) | -17.5% (active)
Cc1ccc(Nc2nc(N)c3ccccc3n2)cc1Cl | 78.2% (inactive)
CCOC(=O)N1CCN(CCCCOc2ccc(C(C)(C)CC)cc2)CC1 | 79.1% (inactive)
ON=C1CCCCCCCC1 | 61.9% (inactive) and 105% (inactive)
O=C1Nc2ccccc2/C1=C\c1nc(-c2ccccc2F)n2ccccc12 | 73.4% (inactive)
NC(CCc1nc2ccccc2c(=O)[nH]1)C(=O)O (centres undefined) | 103% (inactive)
CCN(C(=O)N1CCN(c2cc3c(cc2F)c(=O)c(C(=O)O)cn3C2CC2)CC1)c1nc(-c2ccc(Cl)cc2)cs1 | -27.1% (active)
NCCCNc1nc2ccccc2c2c(=O)c3cccc(F)c3sc12 | 13.9% (inactive)
COc1ccc(N)c2c1C(=O)c1ccccc1C2=O | 45.8% (inactive)
O=C(c1cccc(C(=O)c2ccc3c4c(cccc24)C(=O)N(c2ccccc2)C3=O)c1)c1ccc2c3c(cccc13)C(=O)N(c1ccccc1)C2=O | 103% (inactive)
COc1ccc(-c2cc(-c3cc(OC)ccc3OC)[nH]c(=O)c2C#N)cc1 | 18.1% (inactive)
Cc1ccc(S(=O)(=O)Nc2cccc(Cn3c(=O)[nH]c4ccc(Oc5ncccn5)cc4c3=O)c2)cc1 | 65.3% (inactive)
C[C@]12CC[C@@H]3c4ccc(O)cc4CC[C@H]3[C@@H]1C[C@H](O)[C@@H]2O | 112% (inactive)
CC(=O)c1cc(C)c(OC(=O)c2ccccc2)c(C)c1 | 97.9% (inactive)
O=C(C[P+](c1ccccc1)(c1ccccc1)c1ccccc1)C[P+](c1ccccc1)(c1ccccc1)c1ccccc1 | -43.6% (active)

SMILES | growth
O=C1CSC2=NCCN12 | 106% (inactive) and 86.3% (inactive)
CN1CCN(CC(=O)N(C)c2ccc(N=C(c3ccccc3)c3c(O)[nH]c4ccc(C#N)cc34)cc2)CC1 | 14.9% (inactive)
O=C1c2c(c3c4ccccc4[nH]c3c3ccc4ccccc4c23)C(=O)N1CCN1CCCCC1 | 9.19% (active)
O=C(CN1C(=O)S/C(=C\C(Cl)=C\c2ccccc2)C1=O)NCCc1ccc(O)cc1 | 3.33% (active)
O=Nc1ccc(Nc2ccccc2)cc1 | -1.72% (active)
C[C@@H](CO)[C@@H]1CCC=C2CC[C@]3(C)[C@H](CC[C@@H]4[C@@]5(C)CCCNC(C)(C)[C@@H]5CC[C@]43C)[C@H]21 | -6.22% (active)
CS(=O)(=O)OCC1NC(=O)C(COS(C)(=O)=O)NC1=O (centres undefined) | 98% (inactive) and 106% (inactive)
O=C(Nc1ccc2cc3ccc(NC(=O)N4CCCCCC4)cc3nc2c1)N1CCCCCC1 | -49.6% (active)
Cc1ccccc1NC(=O)N/C(N)=N/c1nc(C)c(C)s1 | -2.57% (active)
C=C1C(=O)O[C@H]2[C@H]1CC/C(COC(=O)NCc1c[nH]c3ccc(OC)cc13)=C\CC[C@@]1(C)O[C@@H]21 | -35.8% (active)
ClCc1ccc(-c2ccc(Cn3cnc4nc(Cl)nc(Cl)c43)cc2)cc1 | -78.9% (active)
CCCCCCCC(=O)SCC/C=C/[C@@H]1CC(=O)NCc2cccc(n2)C2=N[C@@](C)(CS2)C(=O)N[C@@H](C(C)C)C(=O)O1 | 19.9% (inactive)
COc1ccc(-c2cc(-c3cc(OC)ccc3OC)nc(SCC(=O)c3ccccc3)c2C#N)cc1 | 98.4% (inactive)
COc1ccc(C2C=C(c3ccc(Cl)cc3)N=C3SC=CN32)cc1 (centres undefined) | 113% (inactive)
O=c1c(-c2nc3ccccc3[nH]2)cc2ccccc2n1Cc1cn(Cc2ccc(F)cc2)nn1 | 0.035% (active)
O=C(Nc1ccc(F)cc1F)c1cc(F)ccc1O | -25.4% (active)
NC(=S)NNC1CCCCC1 | 67.3% (inactive)
CCc1ccc(-c2ccc(NC3CCCCCC3)nn2)cc1S(N)(=O)=O | 121% (inactive)
COc1cc(NC(C)CCCNC(C)C)c2ncccc2c1OC (centres undefined) | 10.6% (inactive)

From PubChem BioAssay (NCI)
